# Only some compounds are listed: those with a hit (about 6.7% of all), similar ones and a draw of the others.
# C diff growth = C. difficile growth inhibition | Clostridium difficile clinical isolate growth, OD600, 24 h; active compounds read low | growth activity, negative = inhibition, % at 16 µg/mL (by protocol) | 86,000 tested, 0.25% active;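 active means mean growth activity at or below -80% and every replicate also at or below -80%; inconclusive means mean at or below -80% but some replicate above -80%; inactive means mean growth activity above -80%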;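 further: 0% = DMSO wells and -100% = levofloxacin 16 µg/mL wells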
# Pf Dd2 inh = inhibitors of Plasmodium falciparum Dd2 growth; P. falciparum Dd2 growth, SYBR Green, 72 h; active compounds read low; activity change, % at 10 µM; 94,000 tested, 2.3% active; AID 1159554; in the data active means activity change below about -80%; inconclusive means no clear call, values can overlap the other calls
# T cruzi growth-1 = T. cruzi proliferation inhibition; 77,000 tested, 5.9% active; inhibition, % at 8.34 µM; AID 624255; T. cruzi beta-gal in NIH3T3, GalScreen luminescence, 90 h;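 active means mean inhibition above about 93%, with at least 55% of replicates each passing it, limit read from the data, passing the limit was not always enough; inconclusive means only one of those two conditions holds; inactive means neither condition holds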
# T cruzi growth-2 = inhibitors of T. cruzi proliferation; inhibition, % at 8.35 µM; 5,600 tested, 72% active; T. cruzi beta-gal in NIH3T3, GalScreen luminescence, 90 h; shares compounds with T cruzi growth-1; AID 651739;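 active means mean replicate inhibition above about 95% and at least 55% of replicates individually reaching it, limit read from the data; inconclusive means only one of the two criteria is met; inactive means neither criterion is met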
# T cruzi growth-3 = blocks T. cruzi growth in NIH3T3 host cells; shares compounds with T cruzi growth-1; T. cruzi beta-gal in NIH3T3, GalScreen luminescence, 90 h; inhibition, % at 2.09 µM; 5,600 tested, 21% active;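 active means mean inhibition above about 95%, with at least 55% of replicates also reaching it, limit read from the data; inconclusive means meets just one of the two conditions; inactive means meets neither condition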;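 further: plate controls were neutral control median for no effect and positive control median for full effect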
# 3T3 cytotox = kills mouse NIH/3T3 fibroblasts | AID 651742 | NIH/3T3 viability, CellTiter-Glo ATP luminescence, 90 h | shares compounds with T cruzi growth-1 | cytotoxicity (signal decrease), % at 8.35 µM | 5,600 tested, 14% active;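 active means mean signal decrease across replicates above about 35% based on untreated-well scatter, with enough replicates individually passing, limit read from the data; inconclusive means no rule stated though some were filed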;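 further: 0% = median of neutral control wells and 100% = median of positive control wells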
# NIH3T3 tox 2 = cytotoxicity in mouse NIH/3T3 fibroblasts. shares compounds with T cruzi growth-1. 5,600 tested, 56% active. inhibition, % at 24.9 µM. NIH/3T3 viability, CellTiter-Glo ATP luminescence, 90 h. AID 651744;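 active means mean loss of cell viability signal at or above a set limit, and enough replicates individually reaching it; inconclusive means meets only the mean limit or only the replicate share; inactive means meets neither condition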;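 further: 0% = median of neutral control wells and 100% = median of positive control wells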
# An asterisk follows results filed as active; ? = inconclusive; nt = not tested or not shown.
SMILES,C diff growth,Pf Dd2 inh,T cruzi growth-1,T cruzi growth-2,T cruzi growth-3,3T3 cytotox,NIH3T3 tox 2
Cc1cccc(-c2ccc([C@H]3[C@H]4CN(CCC(F)(F)F)CCCCN4[C@H]3CO)cc2)c1,23,-78,?,103*,116*,25,105*
Cc1noc(C)c1S(=O)(=O)N(C)C[C@H]1OCCCC[C@@H](C)Oc2ccc(NC(=O)Nc3ccc(F)cc3)cc2C(=O)N([C@H](C)CO)C[C@@H]1C,-7,-5,9,nt,nt,nt,nt
CCCC#Cc1ccc2c(c1)O[C@@H](CN(C)Cc1ccc3c(c1)OCO3)[C@H](C)CN([C@H](C)CO)S2(=O)=O,30,nt,101*,?,104*,59*,103*
CC(C)C#Cc1ccc2c(c1)O[C@@H](CN(C)C(=O)Nc1ccccc1)[C@H](C)CN([C@@H](C)CO)S2(=O)=O,-7,-22,nt,nt,nt,nt,nt
C[C@@H]1CN([C@@H](C)CO)C(=O)c2cccc(NC(=O)CCCCCC(=O)Nc3ccccc3N)c2O[C@H]1CN(C)S(=O)(=O)c1ccc(F)cc1,-5,-76,nt,nt,nt,nt,nt
Cc1ccc(S(=O)(=O)N(C)C[C@H]2OCCCC[C@H](C)Oc3ccc(NS(=O)(=O)c4cccs4)cc3C(=O)N([C@@H](C)CO)C[C@@H]2C)cc1,nt,-50,86,nt,nt,nt,nt
C[C@H]1CN([C@@H](C)CO)S(=O)(=O)c2ccc(-c3cccc(F)c3)cc2O[C@H]1CN(C)S(C)(=O)=O,-10,-45,138*,102*,69,29,52*
CC(C)NC(=O)Nc1ccc2c(c1)C(=O)N([C@H](C)CO)C[C@H](C)[C@@H](CN(C)S(=O)(=O)c1cccs1)OCCCC[C@@H](C)O2,-10,nt,nt,nt,nt,nt,nt
C[C@H](CO)N1C[C@H](C)[C@H](CN(C)S(=O)(=O)c2ccc(F)cc2)Oc2ccc(NC(=O)NC3CCCCC3)cc2CC1=O,5,-22,61,nt,nt,nt,nt
O=C(C[C@H]1C[C@@H]2c3cc(NC(=O)NC4CCCC4)ccc3O[C@@H]2[C@@H](CO)O1)NCc1ccc(Cl)cc1,-1,-24,?,103*,42,22,18
O=C(C[C@@H]1C[C@H]2c3cc(NS(=O)(=O)c4ccc(F)cc4)ccc3O[C@H]2[C@H](CO)O1)NCc1ccc(Oc2ccccc2)cc1,nt,-47,47,nt,nt,nt,nt
CCCc1cn([C@H]2C[C@@H]3O[C@@H](CO)CC[C@@H]3O[C@@H]2CCc2ccc(-c3cccc(OC)c3)cc2)nn1,14,-70,nt,nt,nt,nt,nt
CO[C@@H]1CN(C)C(=O)c2ccc(NC(C)=O)cc2OC[C@@H](C)N(C(=O)c2ccccn2)C[C@H]1C,nt,21,3,nt,nt,nt,nt
C[C@H](CO)N1C[C@H](C)[C@H](CN(C)C(=O)c2ccccc2)OCCCC[C@H](C)Oc2ccc(NC(=O)CCCCCC(=O)Nc3ccccc3N)cc2C1=O,-1,-29,100*,108*,?,-7,-39
C[C@@H]1CN([C@H](C)CO)C(=O)c2cc(NC(=O)C3CCCCC3)ccc2O[C@@H](C)CCCCO[C@H]1CN(C)Cc1ccncc1,-4,-12,103*,65,32,0,3
CC(C)NC(=O)Nc1ccc2c(c1)C(=O)N([C@H](C)CO)C[C@H](C)[C@H](CN(C)Cc1ccc(C(=O)Nc3ccccc3N)cc1)OCCCC[C@@H](C)O2,4,?,nt,nt,nt,nt,nt
C[C@H](CO)N1C[C@H](C)[C@H](CN(C)Cc2ccccc2)Oc2cc(-c3ccccc3)ccc2S1(=O)=O,12,-34,113*,105*,81,6,106*
CN(C)CCCNC(=O)C[C@@H]1C=C[C@H](NS(=O)(=O)c2ccc(F)cc2)[C@@H](CO)O1,-2,-8,-45,nt,nt,nt,nt
C[C@@H]1CCCCO[C@H](CN(C)C(=O)Nc2cccc3ccccc23)[C@H](C)CN([C@H](C)CO)C(=O)c2cc(NS(C)(=O)=O)ccc2O1,3,-59,11,nt,nt,nt,nt
COCc1cn(CC[C@H]2CC[C@H](NC(=O)Nc3ccc(Cl)cc3)[C@H](CO)O2)nn1,-2,10,28,nt,nt,nt,nt
CCCNC(=O)N1CC(=O)N2[C@H](CO)[C@@H](c3ccc(C#Cc4ccc(F)cc4)cc3)[C@@H]2C1,56,-6,nt,nt,nt,nt,nt
C[C@H](CO)N1C[C@H](C)[C@@H](CN(C)C(=O)Cc2ccncc2)Oc2cc(C#CC3CCCCC3)ccc2S1(=O)=O,nt,-39,86,nt,nt,nt,nt
C[C@H](CO)N1C[C@H](C)[C@@H](CN(C)Cc2ccc(C(F)(F)F)cc2)Oc2ccc(NC(=O)C3CC3)cc2CC1=O,-16,-5,102*,105*,99*,3,-4
COc1cccc(S(=O)(=O)Nc2ccc3c(c2)[C@H]2C[C@H](CC(=O)NCc4cccc(F)c4)O[C@H](CO)[C@H]2O3)c1,-5,-32,58,nt,nt,nt,nt
COc1ccc(-c2cn(CC[C@H]3CC[C@H](NC(=O)CCN4CCCCC4)[C@@H](CO)O3)nn2)cc1,nt,-2,-39,nt,nt,nt,nt
SMILES,C diff growth,Pf Dd2 inh,T cruzi growth-1,T cruzi growth-2,T cruzi growth-3,3T3 cytotox,NIH3T3 tox 2
CCCC#Cc1ccc2c(c1)O[C@H](CN(C)Cc1cccnc1)[C@H](C)CN([C@H](C)CO)S2(=O)=O,3,-30,115*,106*,74,53*,31*
Cc1cccc(-c2ccc([C@@H]3[C@@H](CO)N4CCCCN(S(=O)(=O)c5cccc(C)c5)C[C@H]34)cc2)c1,-7,-35,90,nt,nt,nt,nt
C[C@H](CO)N1C[C@H](C)[C@@H](CN(C)S(=O)(=O)c2ccccc2)OCCCC[C@H](C)Oc2ccc(NC(=O)Nc3cccc4ccccc34)cc2C1=O,-1,-43,84,nt,nt,nt,nt
CNC(=O)C[C@H]1CC[C@H]2[C@H](COc3ccc(NC(=O)c4ccc(C(F)(F)F)cc4)cc3C(=O)N2C)O1,0,-9,3,nt,nt,nt,nt
CC(C)(C)[S@](=O)N1Cc2cc(C(=O)NCc3ccc4c(c3)OCO4)nc(-c3cccc(-c4ccncc4)c3)c2[C@@H]1CCO,nt,-59,89,nt,nt,nt,nt
CN1C(=O)c2cc(NC(=O)c3ccc(Cl)cc3)ccc2OC[C@H]2O[C@H](CC(=O)NCc3cccc(F)c3)CC[C@@H]21,12,-17,43,nt,nt,nt,nt
COc1ccccc1-c1ccc2c(c1)O[C@@H](CN(C)S(=O)(=O)c1ccccc1)[C@@H](C)CN([C@@H](C)CO)S2(=O)=O,2,-76,80*,101*,99*,?,42*
COc1ccc(CN(C)C[C@@H]2OCCCC[C@@H](C)Oc3ccc(NC(=O)Nc4ccc(OC)cc4)cc3C(=O)N([C@@H](C)CO)C[C@H]2C)cc1,nt,-51,83,nt,nt,nt,nt
COCC#Cc1ccc([C@H]2[C@@H](CO)N3CCCCN(S(=O)(=O)c4cccc(OC)c4)C[C@H]23)cc1,17,-63,92,nt,nt,nt,nt
N#Cc1ccc(-c2ccc3c(c2)[C@H]2[C@H](CCN2Cc2ccc4c(c2)OCO4)[C@H](CO)N3)cc1,-96*,-57,?,106*,69,-6,105*
COc1ccc(NC(=O)Nc2cccc3c2O[C@@H](CN(C)Cc2ccc(Cl)c(Cl)c2)[C@H](C)CN([C@H](C)CO)C3=O)cc1,6,-32,109*,106*,107*,-1,56*
CCCNC(=O)[C@@H]1[C@@H](CO)[C@@H]2Cn3c(cccc3=O)[C@H]1N2C(=O)NCCC,-1,-8,-56,nt,nt,nt,nt
